Results with a measured potency or affinity are listed apart.
Key:
Staphylococcus aureus = conditions: Concentration 32 ug.mL-1; ASSAY_TEST Inhibition of Bacterial Growth; detection method Absorption (OD600); MEDIA CAMHB; plate type 384well; NBS; CORNING #3640; time 18 hr
Escherichia coli = conditions: Concentration 32 ug.mL-1; ASSAY_TEST Inhibition of Bacterial Growth; detection method Absorption (OD600); MEDIA CAMHB; plate type 384well; NBS; CORNING #3640; time 18 hr

SMILES | Inhibition (Staphylococcus aureus) | Inhibition (Escherichia coli)
COc1ccccc1C1c2ccc3ccccc3c2Oc2nc3c(c(N)c21)CCCC3 (stereo unspecified) | 0.62% | 3.02%
Cl.NC1(C(=O)O)CC1c1cccc(Cl)c1 (stereo unspecified) | 12.59% | 12.02%
COc1cccc(C2c3c(nc4c(c3N)CCCC4)Oc3ccc4ccccc4c32)c1 (stereo unspecified) | 4.84% | -1.02%
C=CCNCc1cc2cc(OCCCC3CCN(Cc4ccccc4)CC3)ccc2[nH]1.O.O=C(O)C(=O)O.O=C(O)C(=O)O | 13.83% | -23.08%
C=CCNc1[nH]c2ccc(O)cc2c1C#N | 32.95% | -4.66%
Cc1ccc2nc(Cl)c(/C=N/N)cc2c1 | 28.8% | 25.39%
CCOC(=O)CCc1c[nH]c2ccccc12 | -15.79% | -15.2%
Cc1ccc(/C=N/NC(=O)c2c[nH]c3ccccc23)cc1 | 6.96% | 7.51%
N#C/C(=C\c1ccccc1)C(=O)c1ccccc1 | 10.5% | 8.34%
CCOC(=O)c1cc2cc(O)ccc2n1C(=O)OC(C)(C)C | 5.1% | 10.33%
CC(=O)Oc1cccc(C=C2N=C(c3ccccc3)OC2=O)c1 | 11% | 13.2%
O=C(N/N=C/Cc1ccccc1)c1cc2ccccc2[nH]1 | 10.17% | 9.88%
O=C(Cc1c[nH]c2ccccc12)NNCc1ccccc1 | -6.19% | -10.21%
Cn1c(C(=O)N2CCOCC2)cc2cc(OCCCC3CCN(Cc4ccccc4)CC3)ccc21 | 23.07% | -10.59%
CCOC(=O)/C(C#N)=C\c1ccc([N+](=O)[O-])cc1 | 32.65% | 19.98%
COc1cccc(C2C(C#N)=C(N)Oc3ccc4ccccc4c32)c1 (stereo unspecified) | 40.42% | -5.36%
N#Cc1cc(Br)cc(Br)c1N | 3.71% | 14.62%
CCOC(=O)c1c(C)nc(/N=N/c2nc(C)c(C(=O)OCC)c(-c3ccccc3)c2C#N)c(C#N)c1-c1ccccc1 | 11.27% | 6.76%
Cn1ccnc1C1c2ccc3cccnc3c2Oc2nc3c(c(N)c21)CCCCC3 (stereo unspecified) | 21.02% | -10.34%

SMILES | Inhibition (Staphylococcus aureus) | Inhibition (Escherichia coli)
Cc1[nH]nc2c1C(c1cccc([N+](=O)[O-])c1)C(C#N)=C(N)O2 (stereo unspecified) | 7.57% | 4.04%
Cn1ccnc1C1C(C#N)=C(N)Oc2c1ccc1cccnc21 (stereo unspecified) | 12.96% | -14.85%
COc1cc(C2C(C#N)=C(N)Oc3c2ccc2ccccc32)ccc1O (stereo unspecified) | 50.2% | -13.64%
COc1nc2ccc(C)cc2cc1C=O | 18.14% | 18.17%
Cl.Nc1c2c(nc3c1C(c1c(Cl)cccc1Cl)c1ccc4ccccc4c1O3)CCCC2 (stereo unspecified) | -3.18% | -2.79%
O=Cc1c[nH]c2ccccc12 [3-FORMYLINDOLE] | 16.72% | 17.3%
CC(=O)Oc1ccc(C=C2N=C(C)OC2=O)cc1 | 8.81% | 9.02%
CCOC(=O)C1=C(C)OC(N)=C(C#N)C1c1ccc([N+](=O)[O-])cc1 (stereo unspecified) | 16.31% | -9.87%
N#Cc1c(Cl)nc(Cl)c(C#N)c1-c1ccccc1 | 37.97% | -3.96%
Cn1c(CNNC(=O)c2ccco2)cc2ccccc21 | 1.86% | 21.64%
C#CCNc1nc(N)c(C#N)cc1C#N | -1.17% | -11.19%
Nc1c2c(nc3c1C(c1ccc([N+](=O)[O-])cc1)c1ccc4ccccc4c1O3)CCCC2 (stereo unspecified) | -9.37% | -12.22%
Cc1nn(-c2ccccc2)c2ncnc(Nc3ccccc3)c12 | 6.52% | 10.84%
O[C@H]1CC[C@H](NCc2ccccc2)CC1 | 21.55% | -7.34%
COc1ccc2cc(C3C(C(C)=O)=C(C)Oc4nc5c(c(N)c43)CCC5)c(Cl)nc2c1 (stereo unspecified) | 7.35% | 4.4%
CC/C(C)=N/NC(=O)Cc1c[nH]c2ccccc12 | -7.02% | -3.01%
C/C=C(/C#N)C(=O)OC | -6.91% | -6.93%
CC(=O)n1cc(/C=C2\N=C(c3ccccc3)OC2=O)c2ccccc21 | 15.78% | 15.77%
Cl.N#Cc1cc(C#N)c(N2CCCC2)nc1Cl | 37.39% | -6.69%

From ChEMBL document CHEMBL4513135, “CO-ADD screening of IQOG CSIS (Spain) compounds”
